Test results published in PubChem BioAssay (NCI).
Compounds without any hit were thinned out: in the full panel of roughly 83,000, 20% have a hit.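 The test compound was applied at a single concentration to cells in 96-well plates for 48 hours, and percent growth was recorded.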 Unmarked numbers belong to inactive results. Activity calls are given as the source filed them. The calls were made as follows: active = growth percent below 10; inactive = the rest.

These compounds were tested on HL-60(TB) leukemia (assay: NCI-60 one-dose screen, 48 h (100 = growth as untreated, 0 = no growth, -100 = all killed)). Details: 10 µM unless noted.

Row | SMILES | growth
1 | COc1ccc(CN2C(=O)/C(=C/c3nc(CO)cs3)SC2=S)cc1 | 58.9%
2 | C#CCn1cc(/C=N/Nc2nc(-c3ccc(Br)cc3)cs2)c2ccccc21 | 107%
3 | Clc1ccc2[nH]cc(-c3nn4cc(-c5cccnc5)nc4s3)c2c1 | 86.2%
4 | NC(=O)n1c(=O)n(-c2cccc(C(F)(F)F)c2)c(=O)c2cc(-c3ccc(F)cc3F)ccc21 | -49.4% (active)
5 | O=C(CSc1nnc(-c2ccc(Cl)cc2)n1-c1ccccc1)Nc1cccc(Cl)c1 | 89.8%
6 | O=C(CCCCCC/C=C\c1csc(Br)n1)NO | 78.5%
7 | O=C(O)c1ccc(-n2cc(CNc3cc(F)c(F)c(F)c3)c(-c3cccc(F)c3)n2)cc1 | 108%
8 | Oc1ccc(CSc2nnc(-c3ccc(Oc4ccccc4)cc3)n2-c2ccccc2)c2cccnc12 | 10.1%
9 | COc1cccc(NC2=CC(=O)C(C)=C(C)C2=O)c1 | 3.49% (active)
10 | CS(=O)(=O)Nc1cc(-c2ccc3ncc(C#N)c(N[C@H](CO)c4ccccc4)c3c2)cnc1Cl | 25%
11 | COc1ccc(Cn2cc3c(c2-c2ccccc2)CCCc2cnoc2-3)cc1[N+](=O)[O-] | 27%
12 | O=C(/C=C/c1ccc(Cl)c(Cl)c1)Nc1ncc(Cc2ccc(Cl)c(Cl)c2)s1 | 48.2%
13 | COc1cccc2c1[C@H](OC)[C@]13O[C@@]1(C2=O)[C@H](O)[C@H](C)[C@@](O)(C(=O)[C@@H]1O[C@H]1C)[C@@H]3O | -46.6% (active)
14 | O=C(Nc1cccc(C(F)(F)F)c1)N1CCN(c2cc(-c3cn(-c4ccccc4)nc3-c3cccc(O)c3)ccn2)CC1 | 20.9%
